In PubChem BioAssay (NCI):
“And” between values parts separate entries of the source, which are not always exact repeats. Identical values can stand only once. The panel holds about 79,000 compounds, 15% with a hit somewhere; the sample as a whole holds those more often. The source holds several records for some structures; these can differ, active in one and inactive in another. The source made the active and inactive calls. Cut-off read from the data, not from the text of the source: active = growth inhibition above about 70%; inactive = the rest.

Experiments:
[1] = NCI Yeast Anticancer Drug Screen. Data for the rad52 strain (AID 147);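 note: 0% = growth of vehicle-treated control cultures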; conditions: S. cerevisiae rad52 mutant growth inhibition, stronger effect = higher value
Summary of the method: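 Yeast strain carrying a DNA damage repair alteration was exposed to test compounds. Growth inhibition was measured relative to vehicle-treated controls.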

[2] = NCI Yeast Anticancer Drug Screen. Data for the wt1 strain (AID 149);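 note: 0% = growth of vehicle-treated wt1 cultures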; conditions: S. cerevisiae wt1 strain (SPY 50644) growth inhibition, stronger effect = higher value
Summary of the method: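 Yeast wt1 strain exposed to compounds; growth inhibition measured relative to vehicle-treated controls.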

[3] = NCI Yeast Anticancer Drug Screen. Data for the rad50EPP+ strain (AID 151);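 note: 0% = growth of vehicle-treated control cultures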; conditions: S. cerevisiae rad50 mutant strain, stronger effect = higher value
Summary of the method: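 Yeast strain carrying rad50 alteration (rad50EPP+) exposed to compounds; growth inhibition measured relative to vehicle-treated controls.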

[4] = NCI Yeast Anticancer Drug Screen. Data for the mgt1 strain (AID 153); conditions: S. cerevisiae mgt1 mutant growth inhibition, stronger effect = higher value
Summary of the method: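 Yeast mgt1 strain (DNA repair/cell-cycle alteration panel) exposed to compounds; growth inhibition measured relative to vehicle-treated controls.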

[5] = NCI Yeast Anticancer Drug Screen. Data for the rad50 strain (AID 155);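 note: 0% = growth of vehicle-only cultures of the same strain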; conditions: S. cerevisiae rad50 strain growth inhibition, stronger effect = higher value
Summary of the method: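 Yeast carrying a defined DNA repair defect were exposed to test compounds, and growth was compared with vehicle-treated controls to give percent inhibition.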

[6] = NCI Yeast Anticancer Drug Screen. Data for the mec2-1 strain (AID 157); conditions: S. cerevisiae mec2-1 strain, stronger effect = higher value
Summary of the method: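 mec2-1 yeast strain, carrying an alteration in DNA damage repair or cell cycle control, was exposed to compounds; growth inhibition was measured relative to vehicle-treated controls.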

[7] = NCI Yeast Anticancer Drug Screen. Data for the rad14 strain (AID 159);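 note: 0% = growth of vehicle-treated control cultures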; conditions: S. cerevisiae rad14 strain growth inhibition, stronger effect = higher value
Summary of the method: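 Yeast cells carrying a defined DNA-repair defect were exposed to compounds, and growth inhibition was calculated relative to vehicle-treated control cultures.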

[8] = NCI Yeast Anticancer Drug Screen. Data for the sgs1 mgt1 strain (AID 161);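 note: 0% = growth of cultures given vehicle only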; conditions: S. cerevisiae sgs1 mgt1 strain, stronger effect = higher value
Summary of the method: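 Percent growth inhibition was derived by comparing compound-exposed mutant yeast with vehicle-exposed cultures. The strain carries alterations in DNA damage repair.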

[9] = NCI Yeast Anticancer Drug Screen. Data for the cln2 rad14 strain (AID 165);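 note: 0% = growth equal to vehicle treated cultures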; conditions: S. cerevisiae cln2 rad14 strain, stronger effect = higher value
Summary of the method: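 Yeast carrying cln2 and rad14 alterations (cell cycle control and DNA damage repair) were exposed to compounds. Growth inhibition was measured against vehicle-treated controls.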

[10] = NCI Yeast Anticancer Drug Screen. Data for the bub3 strain (AID 167); conditions: S. cerevisiae bub3 mutant strain, stronger effect = higher value
Summary of the method: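 Compounds were applied to a genetically altered yeast strain carrying a cell-cycle control defect. Growth inhibition was scored against vehicle-treated controls.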

[11] = NCI Yeast Anticancer Drug Screen. Data for the wt2 strain (AID 169);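 note: 0% = growth of vehicle-treated yeast cultures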; conditions: S. cerevisiae wt2 strain growth inhibition, stronger effect = higher value
Summary of the method: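 Yeast cells were exposed to test compounds, and growth inhibition was measured relative to vehicle-treated controls.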

[12] = NCI Yeast Anticancer Drug Screen. Data for the sgs1 strain (AID 173);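 note: 0% = growth of vehicle-only control cultures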; conditions: S. cerevisiae sgs1 mutant, stronger effect = higher value
Summary of the method: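 Yeast mutant strains carrying defined defects in DNA damage repair or cell cycle control were exposed to test compounds. Growth inhibition was scored against vehicle-treated controls.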

[13] = NCI Yeast Anticancer Drug Screen. Data for the mlh1 rad18 strain (AID 175); conditions: S. cerevisiae mlh1 rad18 strain growth inhibition, stronger effect = higher value
Summary of the method: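 Growth inhibition of the yeast strain was measured after compound exposure and expressed relative to vehicle-treated controls. The strain carries defined defects in DNA damage repair.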

[14] = NCI Yeast Anticancer Drug Screen. Data for the rad18 strain (AID 177); conditions: S. cerevisiae rad18 mutant growth inhibition, stronger effect = higher value
Summary of the method: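 Yeast carrying a defined DNA damage repair alteration were exposed to compounds. Growth inhibition was expressed relative to vehicle-treated controls.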

[15] = NCI Yeast Anticancer Drug Screen. Data for the mlh1 strain (AID 171);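 note: 0% = growth of vehicle-treated control cultures of the same strain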; conditions: S. cerevisiae mlh1 strain growth inhibition, stronger effect = higher value
Summary of the method: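 Yeast carrying a defined genetic alteration in DNA damage repair or cell cycle control were exposed to test compounds. Growth inhibition was measured relative to vehicle-treated controls.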

[16] = at 5.0 µM (retest, dose inferred, filed as 0.5)
[17] = at 50.0 µM (retest, dose inferred, filed as 5.0)

Measured: growth inhibition

O=C(O)Cc1cc(F)ccc1C(=O)O
inactive: [1]; at 1.2 µM 3% | [1]; at 3.7 µM 4% | [1]; at 11.0 µM 7% | [1]; at 33.0 µM 12% | [1]; at 100.0 µM 28% | [2]; at 1.2 µM 3% | [2]; at 3.7 µM 7% | [2]; at 11.0 µM 13% | [2]; at 33.0 µM 16% | [2]; at 100.0 µM 25% | [3]; at 1.2 µM -2% | [3]; at 3.7 µM -6% | [3]; at 11.0 µM -13% | [3]; at 33.0 µM -26% | [3]; at 100.0 µM -15% | [4]; at 1.2 µM -1% | [4]; at 3.7 µM 3% | [4]; at 11.0 µM 9% | [4]; at 33.0 µM 28% | [4]; at 100.0 µM 48% | [5]; at 1.2 µM 3% | [5]; at 3.7 µM 3% | [5]; [16] -2% | [5]; at 11.0 µM 6% | [5]; at 33.0 µM 12% | [5]; [17] 45% | [5]; at 50.0 µM 5.3% | [5]; at 100.0 µM 29% | [6]; at 1.2 µM -1% | [6]; at 3.7 µM 0% | [6]; [16] 1% | [6]; at 11.0 µM 3% | [6]; at 33.0 µM 11% | [6]; [17] 2% | [6]; at 50.0 µM 29.9% | [6]; at 100.0 µM 30% | [7]; at 1.2 µM 0% | [7]; at 3.7 µM -2% | [7]; at 11.0 µM 4% | [7]; at 33.0 µM 14% | [7]; at 100.0 µM 51% | [8]; [16] -8% | [8]; [17] 65% | [8]; at 50.0 µM 21.2% | [9]; [16] -2% | [9]; [17] 5% | [10]; at 1.2 µM -1% | [10]; at 3.7 µM -2% | [10]; [16] 8% | [10]; at 11.0 µM 1% | [10]; at 33.0 µM 4% | [10]; [17] 66% | [10]; at 100.0 µM 17% | [11]; at 1.2 µM 2% | [11]; at 3.7 µM 6% | [11]; at 11.0 µM 13% | [11]; at 33.0 µM 18% | [11]; at 100.0 µM 42% | [12]; at 1.2 µM 2% | [12]; at 3.7 µM 7% | [12]; at 11.0 µM 9% | [12]; at 33.0 µM 21% | [12]; at 100.0 µM 65% | [13]; [16] -5% | [13]; at 50.0 µM 38.3% | [14]; at 1.2 µM 3% | [14]; at 3.7 µM 1% | [14]; at 11.0 µM 0% | [14]; at 33.0 µM 12% | [14]; at 100.0 µM 42%
active: [9]; at 50.0 µM 94.5% | [10]; at 50.0 µM 73.5% | [13]; [17] 75%

Cc1sc2ccc3ccccc3c2[n+]1C
inactive: [1]; at 1.2 µM -3% | [1]; at 3.7 µM -14% | [1]; at 11.0 µM -17% | [1]; at 33.0 µM 3% | [2]; at 1.2 µM -21% | [2]; at 3.7 µM -19% | [2]; at 11.0 µM -24% | [2]; at 33.0 µM -8% | [3]; at 1.2 µM -23% | [3]; at 3.7 µM -10% | [3]; at 11.0 µM -40% | [3]; at 33.0 µM -25% | [3]; at 100.0 µM 10% | [4]; at 1.2 µM -9% | [4]; at 3.7 µM -12% | [4]; at 11.0 µM -17% | [4]; at 33.0 µM 13% | [5]; at 1.2 µM 7% | [5]; at 3.7 µM 27% | [5]; [16] 44% and -15% | [5]; at 11.0 µM 12% | [5]; at 33.0 µM 15% | [6]; at 1.2 µM -31% | [6]; at 3.7 µM -36% | [6]; [16] 49% and -26% | [6]; at 11.0 µM -17% | [6]; at 33.0 µM -11% | [6]; [17] 61% and -2% | [7]; at 1.2 µM -34% | [7]; at 3.7 µM -22% | [7]; at 11.0 µM -29% | [7]; at 33.0 µM -28% | [8]; [16] -14% and -11% | [8]; [17] 20% and 4% | [9]; [16] 47% and -10% | [9]; [17] 32% and 15% | [10]; at 1.2 µM -2% | [10]; at 3.7 µM -15% | [10]; [16] 23% and -18% | [10]; at 11.0 µM -28% | [10]; at 33.0 µM 14% | [10]; [17] 44% and 36% | [11]; at 1.2 µM -11% | [11]; at 3.7 µM 2% | [11]; at 11.0 µM -12% | [11]; at 33.0 µM 8% | [15]; at 1.2 µM -67% | [15]; at 3.7 µM -62% | [15]; at 11.0 µM -70% | [15]; at 33.0 µM -41% | [15]; at 100.0 µM 41% | [12]; at 1.2 µM 3% | [12]; at 3.7 µM 2% | [12]; at 11.0 µM 1% | [12]; at 33.0 µM 19% | [13]; [16] 32% and -17% | [13]; [17] 46% and 8%
active: [1]; at 100.0 µM 94% | [2]; at 100.0 µM 94% | [4]; at 100.0 µM 79% | [5]; at 50.0 µM 82.6% and 95.2% | [5]; at 100.0 µM 83% | [6]; at 50.0 µM 85.8% and 91.7% | [6]; at 100.0 µM 93% | [7]; at 100.0 µM 85% | [8]; at 50.0 µM 89.2% and 97.3% | [9]; at 50.0 µM 87.2% and 77.2% | [10]; at 50.0 µM 86.6% and 89.3% | [10]; at 100.0 µM 96% | [11]; at 100.0 µM 94% | [12]; at 100.0 µM 91% | [13]; at 50.0 µM 86.7% and 96.7%
77% (active) and -4% (inactive): [5]; [17]
